The nature of assay [1]: qHTS to identify inhibitors of the type 1 interferon - major histocompatibility complex class I in skeletal muscle: primary screen against the NCATS Pharmaceutical Collection (AID 1347407).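 Also: luminescence of HiBiT knocked into endogenous HLA-B as interferon-induced MHC class I level.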 Also: potency is read from the fitted curve at half-maximal effect. The gist of the method: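 Compounds […] were added to CRISPR-engineered HLA-B-HiBiT C25cl48 human myoblasts with 4.0 ng/ml IFN-beta. After 24 hrs at 37 C, cells were lysed and HiBiT luminescence measured.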

The nature of assay [2]: qHTS to identify inhibitors of the type 1 interferon - major histocompatibility complex class I in skeletal muscle: primary screen against the NCATS Mechanism Interrogation Plate v5.0 (MIPE) Libary (AID 1347411). Also: nearly all actives have a fitted effect of over 65% in size. Also: potency is read from the fitted curve at half-maximal effect. In short, it runs like this:
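Immortalized human myoblasts (C25cl48) with HiBit knocked into endogenous HLA-B*08:01 were stimulated with 4 ng/ml IFN-beta and given compounds in 11-point 1:3 titration from 46 uM. After 24 h at 37 C, lytic HiBiT luminescence was read.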

For assay [3], the target named is Protein phosphatase 1D (Homo sapiens) (UniProt O15297). Kind of assay: RapidFire Mass Spectrometry qHTS Assay for Modulators of WT P53-Induced Phosphatase 1 (WIP1) (AID 1347424).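 Also: amount of dephosphorylated VEPPL-S-QETFS peptide product formed by WIP1.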 Also: potency is read from the fitted curve at half-maximal effect. The gist of the method:
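WIP1 (10 nM final) was preincubated 1 h at room temperature with compounds in Tris-HCl pH 7.5, 30 mM MgCl2, TCEP, EGTA, BSA; 2 uM VEPPL-pS-QETFS phosphopeptide was added for 5 min, quenched with formic acid, and dephosphorylated product quantified by RapidFire MS.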

Assay [4] has the same target. Kind of assay: Rhodamine-PBP qHTS Assay for Modulators of WT P53-Induced Phosphatase 1 (WIP1) (AID 1347425). The gist of the method:
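Read-out: Rhodamine-PBP fluorescence (ex 525/em 598 nm) for released Pi, read each minute for 11 min after adding 10 uM VEPPL-pS-QETFS; signal taken as f1 minus pre-substrate f0. Enzyme 5 nM WIP1 with 1 hr room-temperature compound preincubation.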

Assay [5] in a line: qHTS to identify inhibitors of the type 1 interferon - major histocompatibility complex class I in skeletal muscle: primary screen against the NCATS LOPAC collection (AID 1347405).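 Also: lytic HiBiT luminescence reporting HLA-B protein level.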 In short, it runs like this:
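CRISPR-engineered immortalized human myoblasts (C25cl48) with HiBiT fused to endogenous HLA-B*08:01, stimulated with 4 ng/ml IFN-beta. LOPAC compounds tested as a 7-point 1:4.3 titration (top 46 uM final), 24 h at 37 C; lytic HiBiT luminescence read.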

A short description of assay [6]: qHTS for inhibitors of adenylyl cyclases using a fission yeast platform: a pilot screen against the NCATS LOPAC library (AID 1347410). The gist of the method:
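GFP from fbp1-GFP reporter, read by Acumen laser cytometry, indicates AC inhibition in fission yeast expressing AC9, GNAS and PDE4D2. Cells grown 18 h in the dark at 30C with compounds, final up to 57 uM.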

Assay [7] is described as follows: Validation qHTS assay for inhibitors of Activation Induced Cytidine Deaminase (AID): UDG Counterscreen signal (AID 1347427). The gist of the method: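 Counterscreen read of UDG activity (2 U/mL, 4/3x) in the FRET deamination format with AID (1 uM, 4/3x), DJC20/DJC23 substrates (250 nM, 4x), 4 h at room temperature. NaOH stop, fluorescence at 560 ex/665 em.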
Assay [8] concerns the target Single-stranded DNA cytosine deaminase (Homo sapiens) (UniProt Q9GZX7). Kind of assay: Validation qHTS assay for inhibitors of Activation Induced Cytidine Deaminase (AID): AID signal (AID 1347429). Also: potency is read from the fitted curve at half-maximal effect. The gist of the method: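 FRET deamination assay: 1 uM AID (4/3x stock) with UDG, compound up to 114 uM, then 250 nM DJC20/DJC23 substrate (4x stock) for 4 hr at room temperature. NaOH added, 30 min; fluorescence read 540/590 nm.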

Assay [9] is described as follows: Viability qHTS for inhibitors of the SERCaMP assay screened against the NCATS CANVASS Library (AID 1347400). Also: series mostly up to about 92 µM; nearly all actives have a fitted effect of over 70% in size. In short, it runs like this: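 SH-SY5Y-GLuc SERCaMP MJH297-derived cells, 1000/well, plated 4 h, then exposed to compounds in an 11-point qHTS series for 48 h at 37C. Viability read as CellTiter-Glo luminescence.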
Assay [10] is described as follows: Redox Reaction Profiling qHTS: Assay Interference Panel against the NCATS CANVASS Library (AID 1347401). The gist of the method:
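Resazurin (5 uM) conversion to resorufin measured with 200 uM DTT in 50 mM HEPES pH 7.3, 50 mM NaCl. Compounds tested in 11-point qHTS series. Fluorescence (ex 525/em 598 nm) read before and after 15 min dark incubation.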

Records with an inconclusive call do not appear. Activity calls are given as the source filed them. Calls follow the shape of the dose curve; as a rule, active = well fitted curve in the direction sought with a large enough effect; inconclusive = small, poorly fitted or top-dose-only effect, or another doubt; inactive = no such curve, though single readings can be large; an effect the other way counts as inactive or inconclusive.

Sequence of Protein phosphatase 1D (Homo sapiens) (O15297 whole entry, looked up): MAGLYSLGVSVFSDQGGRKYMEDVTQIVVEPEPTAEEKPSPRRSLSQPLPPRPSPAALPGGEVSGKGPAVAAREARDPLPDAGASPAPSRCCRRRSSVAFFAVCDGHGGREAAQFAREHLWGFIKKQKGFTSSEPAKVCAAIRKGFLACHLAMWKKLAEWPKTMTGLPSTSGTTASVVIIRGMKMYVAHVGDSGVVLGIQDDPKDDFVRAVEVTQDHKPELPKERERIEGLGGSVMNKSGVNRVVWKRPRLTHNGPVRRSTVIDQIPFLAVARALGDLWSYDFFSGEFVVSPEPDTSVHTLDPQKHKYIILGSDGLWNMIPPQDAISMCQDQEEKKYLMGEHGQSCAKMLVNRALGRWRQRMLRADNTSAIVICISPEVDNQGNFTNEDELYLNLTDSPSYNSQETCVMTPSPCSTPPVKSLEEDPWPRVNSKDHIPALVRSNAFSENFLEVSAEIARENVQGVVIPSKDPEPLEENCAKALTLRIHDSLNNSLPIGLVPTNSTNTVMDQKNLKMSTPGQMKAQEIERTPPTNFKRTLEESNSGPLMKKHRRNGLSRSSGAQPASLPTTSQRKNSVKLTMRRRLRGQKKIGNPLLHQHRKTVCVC
Sequence of Single-stranded DNA cytosine deaminase (Homo sapiens) (Q9GZX7 whole entry, looked up): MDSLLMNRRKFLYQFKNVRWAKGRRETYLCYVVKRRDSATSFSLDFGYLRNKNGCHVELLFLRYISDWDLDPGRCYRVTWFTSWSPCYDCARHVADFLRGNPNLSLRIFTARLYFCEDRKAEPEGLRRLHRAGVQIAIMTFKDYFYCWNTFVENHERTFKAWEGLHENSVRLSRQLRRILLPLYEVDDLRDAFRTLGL

`CN(C)CC/C=C1/c2ccccc2COc2ccc(CC(=O)O)cc21`: the Potency result in assay [1], in [2] and in [3] was “inactive” throughout. Also, the molecule was called inactive in assay [4].
Take `N[C@H](CO)C(=O)O`: the outcome in [5], in [6] and in [7] was inactive. Moreover, the Potency result in [8] is “inactive”.
With `CC(C)=CCC1C(=O)N(c2ccccc2)N(c2ccccc2)C1=O`, the Potency in [1] was 18.7 µM (active).
Turning to `CC(=O)O[C@H]1C[C@@H]2CC[C@@H]3[C@H](CC[C@@]4(C)[C@H]3C[C@H]([N+]3(C)CCCCC3)[C@@H]4OC(C)=O)[C@@]2(C)C[C@@H]1[N+]1(C)CCCCC1`, the outcome in assay [5], in assay [6] and in assay [7] was inactive. For the same molecule, the Potency in [8] was 7.94 µM (active).
As for `COc1cccc2c1C(=O)c1c(O)c3c(c(O)c1C2=O)C[C@@](O)(C(=O)CO)C[C@@H]3O[C@H]1C[C@H](N)[C@H](O)[C@H](C)O1`, the values for the Potency in assay [1] and in assay [2] were 23.6 µM (active) and 0.829 µM (active), respectively. In assay [3], the Potency entry was “inactive”. Further, in [4], the call was inactive.
For `C1CCc2nnnn2CC1`, the molecule was called inactive in [5], in assay [6] and in [7]. Moreover, in assay [8], the Potency result is “inactive”.
In the case of `CC(=O)N(O)CCCCCNC(=O)CCC(=O)N(O)CCCCCNC(=O)CCC(=O)N(O)CCCCCN`, the Potency result in assay [1] and in assay [2] was “inactive” in each case. Further, the molecule was called inactive in assay [4].
As for `CC[C@H](C)C(=O)O[C@H]1CCC=C2C=C[C@H](C)[C@H](CC[C@@H]3C[C@@H](O)CC(=O)O3)[C@H]21`, the call in assay [5], in [6] and in assay [7] was inactive. Also, the Potency entry in [2] and in assay [8] was “inactive” throughout.
For `COC(=O)[C@H]1[C@H]2C[C@H]3c4[nH]c5ccccc5c4CCN3C[C@H]2CC[C@@H]1O`, the result in assay [5], in assay [6] and in assay [7] was inactive. The Potency entry in assay [8] is “inactive”.
`CC(C)(CO)[C@@H](O)C(=O)NCCCO`: the Potency result in assay [1] and in assay [3] was “inactive” each time. Besides, the call in assay [4] was inactive.
With `CC(C)(C)CC(C)(C)c1ccc(O)c(Cc2ccc(Cl)cc2Cl)c1`, the Potency entry in assay [1] and in [3] was “inactive” each time.
As for `CC/C(=C(/CC)c1ccc(O)cc1)c1ccc(O)cc1`, the Potency entry in assay [1] and in [2] was “inactive” in each case. For the same molecule, the Potency in [3] was 15.8 µM (active).
In the case of `Oc1ccc(O)cc1`, the outcome in assay [5], in [6], in [4] and in [7] was inactive. In addition, the Potency result in [1], in assay [3] and in assay [8] was “inactive” throughout.
Take `COC(=O)[C@@H]1CC2=CC(=O)CC[C@]2(C)[C@@]23O[C@@H]2C[C@@]2(C)[C@@H](CC[C@@]24CCC(=O)O4)[C@H]13`: the Potency entry in [1], in assay [2] and in assay [3] was “inactive” throughout. For the same molecule, the result in assay [4] was inactive.
On to `CN1CCC[C@@H]1c1cccnc1`, for which the outcome in assay [9], in [10] and in assay [4] was inactive. Besides, the Potency result in assay [1] is “inactive”.
`C[N+]1(CCCCC[N+]2(C)CCCC2)CCCC1`: the result in assay [5], in assay [6] and in assay [7] was inactive. The Potency result in assay [8] was “inactive”.
As to `O=C(O)c1cc2cc(Cc3cccnc3)ccc2o1`, the molecule was classed as inactive in assay [5], in assay [6] and in assay [7]. Also, the Potency entry in assay [8] was “inactive”.
With `CCCCCCc1ccc(O)cc1O`, the Potency result in assay [1] and in [3] was “inactive” each time.
On to `C/C=C(/C(=C/C)c1ccc(O)cc1)c1ccc(O)cc1`, for which, in [1], the Potency entry is “inactive”.
`CCCC1O[C@@H]2C[C@H]3[C@@H]4CCC5=CC(=O)C=C[C@]5(C)[C@H]4[C@@H](O)C[C@]3(C)[C@]2(C(=O)CO)O1` (stereo partly specified): the result in [5], in assay [6] and in assay [7] was inactive. In addition, the Potency result in assay [8] was “inactive”.
In the case of `COc1c(C)c2c(c(O)c1C/C=C(\C)CCC(=O)O)C(=O)OC2`, the Potency entry in assay [1], in assay [2] and in [3] was “inactive” each time. The molecule was classed as inactive in assay [4].
For `COc1cc(C=C2CCC/C(=C\c3ccc(O)c(OC)c3)C2=O)ccc1O`, in assay [1], the Potency is 14.9 µM (active). Further, the Potency entry in assay [3] is “inactive”.
With `CCCn1c(=O)[nH]c(=O)c2[nH]cnc21`, the molecule was called inactive in assay [5], in assay [6] and in assay [7]. The Potency result in assay [8] was “inactive”.
Take `Nc1ccn([C@@H]2O[C@H](CO)[C@@H](O)C2(F)F)c(=O)n1`: the Potency entry in [1], in assay [2] and in assay [3] was “inactive” each time. Moreover, the molecule was classed as inactive in assay [4].
With `CCC(NC(C)C)C(O)c1ccc(O)c(O)c1` (stereo unspecified), the call in assay [5], in assay [6] and in assay [7] was inactive. Further, the Potency entry in assay [8] is “inactive”.
In the case of `N[C@@H](Cc1cnc[nH]1)C(=O)O`, the molecule was classed as inactive in assay [5], in assay [6] and in assay [7]. In addition, in [8], the Potency result was “inactive”.
On to `CC(C)COC(=O)OCN1C(=O)CN(CCN2CC(=O)N(COC(=O)OCC(C)C)C(=O)C2)CC1=O`, for which the molecule was classed as inactive in [5], in assay [6] and in [7]. In addition, the Potency result in assay [8] was “inactive”.
On to `CNCCC(Oc1ccccc1C)c1ccccc1` (stereo unspecified), for which the molecule was called inactive in assay [5], in assay [6] and in assay [7]. In assay [8], the Potency entry was “inactive”.
For the molecule `O=C1CCC(c2ccc(-n3ccnc3)cc2)=NN1`, the outcome in assay [5], in assay [6] and in [7] was inactive. Also, the Potency result in assay [8] is “inactive”.
Take `CN1C2CCC1CC(OC(=O)c1c[nH]c3ccccc13)C2` (stereo unspecified): the molecule was called inactive in assay [5], in [6] and in assay [7]. Besides, the Potency entry in assay [8] was “inactive”.
Take `CC(=O)O[C@]1(C(C)=O)CC[C@H]2[C@@H]3C[C@H](C)C4=CC(=O)CC[C@]4(C)[C@H]3CC[C@@]21C`: the Potency result in assay [1] and in assay [2] was “inactive” in each case. Also, in assay [4], the molecule was classed as inactive.
Regarding `CC1(C)O[C@@H]2C[C@H]3[C@@H]4C[C@H](F)C5=CC(=O)C=C[C@]5(C)[C@H]4[C@@H](O)C[C@]3(C)[C@]2(C(=O)CO)O1`, the Potency entry in assay [1], in assay [2] and in [3] was “inactive” throughout. Further, the result in assay [4] was inactive.

(Values after PubChem BioAssay (NCATS).)
